Source: PubChem BioAssay (several laboratories)
An excerpt weighted towards active compounds, which were near 5.2% of everything screened.
CendR NRP1 mod: alters CendR peptide binding to human NRP-1; O14786; FAM-RPARPAR peptide binding to NRP-1, fluorescence polarization; inhibition, % at 25 µM; hit rate 0.85% among 360,000; AID 602438;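 active means inhibition or corrected inhibition above about 18%, plus a signal ratio from 0.5 to 1.5, limit read from the data, passing the limit was not always enough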
Target sequence (O14786 whole entry, looked up): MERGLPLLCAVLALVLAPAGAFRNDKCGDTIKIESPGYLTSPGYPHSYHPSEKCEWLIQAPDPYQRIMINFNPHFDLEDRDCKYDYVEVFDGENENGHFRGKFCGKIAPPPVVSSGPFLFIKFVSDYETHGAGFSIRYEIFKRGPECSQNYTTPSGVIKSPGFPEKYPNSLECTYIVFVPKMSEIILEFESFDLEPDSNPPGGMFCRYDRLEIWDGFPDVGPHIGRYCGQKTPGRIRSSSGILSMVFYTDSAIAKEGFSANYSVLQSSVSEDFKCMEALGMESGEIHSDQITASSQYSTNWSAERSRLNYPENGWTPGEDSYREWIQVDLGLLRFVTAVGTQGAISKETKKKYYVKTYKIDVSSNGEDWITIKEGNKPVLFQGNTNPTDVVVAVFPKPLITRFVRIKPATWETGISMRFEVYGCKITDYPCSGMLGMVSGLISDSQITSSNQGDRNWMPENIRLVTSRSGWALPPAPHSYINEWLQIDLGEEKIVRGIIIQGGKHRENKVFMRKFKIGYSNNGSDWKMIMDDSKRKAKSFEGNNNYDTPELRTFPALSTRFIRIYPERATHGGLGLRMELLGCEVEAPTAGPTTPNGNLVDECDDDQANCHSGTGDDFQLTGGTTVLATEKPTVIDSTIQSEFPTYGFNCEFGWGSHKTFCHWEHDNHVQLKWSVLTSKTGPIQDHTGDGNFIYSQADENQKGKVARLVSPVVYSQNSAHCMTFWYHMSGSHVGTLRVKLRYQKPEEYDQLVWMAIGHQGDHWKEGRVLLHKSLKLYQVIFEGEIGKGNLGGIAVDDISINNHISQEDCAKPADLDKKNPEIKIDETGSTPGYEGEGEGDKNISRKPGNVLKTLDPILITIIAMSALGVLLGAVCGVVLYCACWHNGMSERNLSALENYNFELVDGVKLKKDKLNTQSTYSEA
APOBEC3A inh: human APOBEC3A DNA deaminase inhibition; recombinant A3A, FAM/TAMRA ssDNA deamination fluorescence; P31941; inhibition, % at 20 µM; hit rate 0.41% among 330,000;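 active means at least 40% inhibition at 20 µM here, with at most 30% in a related deaminase screen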
CR mimetic SO: caloric restriction mimetics inhibiting age-related superoxide in yeast. AID 2690. superoxide response (% of plate mean), % at 10 µM. hit rate 0.18% among 330,000. S. cerevisiae aged cells, superoxide DHE fluorescence; hits give low values;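 active means superoxide response under a set limit, about three screen SD below normal, cut at about 65% in these data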;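 further: yeast aged for seven days with compound at 30 °C before DHE staining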
ALR H2O2 inh: blocks human ALR sulfhydryl oxidase activity. purified ALR, DTT oxidation, H2O2 HRP-luminol luminescence. inhibition, % (concentration not given with the values). hit rate 3.8% among 290,000;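 active means mean replicate inhibition above about 79%, with every replicate also reaching it, limit read from the data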
M18AAP inhibitor: blocks P. falciparum M18 aspartyl aminopeptidase. recombinant PfM18AAP, H-Glu-NHMec fluorogenic cleavage. inhibition, % at 7.35 µM. hit rate 1.2% among 290,000;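 active means inhibition above the campaign mean inhibition over all tested compounds plus 3 SD, cut at about 28% in these data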
A3G deaminase: APOBEC3G (human) deaminase inhibition | Q9HC16 | recombinant A3G, ssDNA deamination FAM/TAMRA fluorescence | inhibition, % at 20 µM | hit rate 0.28% among 330,000 | AID 493012;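 active means inhibition of at least 40% at 20 µM, with no more than 30% in the related APOBEC3A deaminase screen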
A number is an active result; . = inactive; / = no result given.

SMILES	CendR NRP1 mod	APOBEC3A inh	CR mimetic SO	ALR H2O2 inh	M18AAP inhibitor	A3G deaminase
CCOC(=O)C(=NCC1CCCO1)NNc1cc(Cl)ccc1Cl (stereo not drawn)	.	.	.	99.0	.	.
CCCCN1CC(O)=C(c2nc3ccccc3[nH]2)C1=N	22	.	.	.	.	.
COc1ccc(S(=O)(=O)N2CCC(C(=O)Nc3ccccc3N3CCCC3)CC2)cc1OC	.	.	.	97	.	.
CC1=NN(c2ccccc2)C(=O)C1C=Nc1ccccc1O (stereo not drawn)	.	.	.	.	.	.
O=C1C(Cl)=C(Nc2ccccc2O)C(=O)N1CCc1ccccc1	.	.	.	.	.	.
O=C1C(=O)N(Cc2cccnc2)C(c2ccc(Br)cc2)/C1=C(\O)c1ccc2c(c1)OCCO2 (stereo not drawn)	.	.	.	.	.	.
Cc1ccc(-c2cc(-c3n[nH]c(=S)n3C)c3ccccc3n2)cc1	.	.	.	97	.	.
O=C(O)c1ccc(-c2nc(-c3ccccc3)cs2)cc1	.	.	.	95.5	.	.
Cc1cccc(NNC(=S)Nc2c(C)cccc2C)c1	.	.	.	.	30	.
Cc1csc(/N=C/c2ccc([N+](=O)[O-])cc2)n1	.	/	.	84.8	.	/
Cc1ccc(Cl)cc1NC(=O)CSC(N)=O	.	.	.	98.2	.	.
CCOc1ccc(CN2CCN(Cc3nc(C(C)C)cs3)CC2CCO)cc1 (stereo not drawn)	/	.	.	.	.	.
COC(=O)c1sc(-c2ccc(Cl)cc2)cc1NC(=O)/C=C/C(=O)O	.	.	.	84	.	.
COc1ccc(NC(=O)CC2Nc3cccc4cccc(c34)NC2=O)cc1 (stereo not drawn)	.	.	.	100	.	.
COc1cccc(C2Nc3ccccc3C(=O)N2O)c1O (stereo not drawn)	.	.	.	87.2	.	.
CC(C)CN(CC(C)C)c1nnc(N)s1	.	.	.	99	.	.
CCC(=O)Nc1sc2c(c1C#N)CCCCC2	.	.	.	.	.	.
O=C(CCc1ccccc1)Nc1ccc(S(=O)(=O)N2CCOCC2)cc1	.	.	.	.	.	.
O=c1ccsc2ccccc12	.	/	/	/	/	/
COc1ccc(NC(=O)N2CCCc3ccccc32)cc1	.	.	.	.	.	.
COc1ccc(S(=O)(=O)NCC2CCCN(C(=O)CN3CCCCC3)C2)cc1 (stereo not drawn)	.	.	.	.	.	.
COc1cc([C@H]2OC[C@H]3[C@@H]2CO[C@H]3c2ccc(O)c(OC)c2)ccc1O	.	.	.	98	/	.
COCC1CCCN(C(=O)c2cc(COc3cncc(Cl)c3)on2)C1 (stereo not drawn)	.	.	.	.	.	.
Cc1onc(-c2ccccc2Cl)c1C(=O)NC(=S)NCCc1ccccc1	.	.	.	.	.	.
O=C(c1cccnc1)n1nc(NCc2ccccc2)nc1NCc1ccccc1	.	.	.	.	28.2	.
SMILES	CendR NRP1 mod	APOBEC3A inh	CR mimetic SO	ALR H2O2 inh	M18AAP inhibitor	A3G deaminase
Cc1ccc(NNC(=O)c2c(C)noc2C)cc1Cl	.	.	.	.	30.0	.
C=CCn1c(=S)[nH]c2sccc2c1=O	.	.	.	98	.	.
O=C(NCc1ccccc1)C(c1ccncc1)N(C(=O)c1csnn1)c1ccccc1F (stereo not drawn)	.	.	.	.	.	.
Cc1ccnc(NC(=O)c2cc(-c3ccc(Cl)s3)nc3ccccc23)c1	.	.	.	.	/	.
Cc1ccn2c(=O)c(NC(=O)COc3ccccc3)c(C)nc2c1	.	.	.	.	/	.
COc1ccc(N/N=C(/C(C)=O)N2CCCc3ccccc32)cc1	.	.	.	96	.	.
C=CCNC(=O)c1onc(CSc2ccc(F)cc2)c1C(=O)NCC=C	.	.	.	.	/	.
O=C1C(Cl)=C(Nc2ccc3cn[nH]c3c2)C(=O)c2ccccc21	.	/	.	.	47	/
CCOC(=O)COc1c(Br)cc(/C=C2\SC(=O)N(CC(=O)N3CCCC3)C2=O)cc1OC	.	.	.	/	.	.
O=C(Nc1ccc(Nc2ccccc2)cc1)c1ccc(Cl)cc1	.	.	.	.	/	.
S=c1[nH]nc(-c2ccncc2)n1Cc1ccco1	.	.	.	96	.	.
COc1ccc(-c2csc(=Nc3ccccc3)n2CCO)cc1	.	.	.	97	30	.
CCN(CC)S(=O)(=O)c1ccc(-c2nnc(SCC(=O)Nc3cc(OC)cc(OC)c3)o2)cc1	.	.	.	.	.	.
Cc1ccc(CC(=O)N(C)CC(=O)Nc2ccc(N3CCOCC3)cc2)cc1C	.	.	.	99	/	.
O=C1COc2ccc(S(=O)(=O)N3CCCC3)cc2N1	.	.	.	/	.	.
COC(=O)C[C@H]1c2cc(C(F)(F)F)ccc2S(=O)(=O)N1C1CCCC1	24	.	.	.	/	.
Cc1c(O)ccc2c(CN3CCOCC3)cc(=O)oc12	.	.	.	88.1	.	.
CN(CC#CC(O)(c1ccccc1)c1ccccc1)C(C)(C)C	.	.	65	.	.	.
Cc1ccc(Cc2cc(C)n[nH]c2=O)cc1	.	.	.	.	.	.
Cc1nc2nc[nH]c2cc1Br	.	.	.	.	.	.
Cc1ccc(C)c2[nH]c(=O)c(CCNC(=O)Cc3cccs3)cc12	.	.	.	/	.	.
COc1ccc(OC)c(-n2c(-c3cc(-c4ccccc4)n[nH]3)n[nH]c2=S)c1	.	.	.	.	.	.
COCCN1C(=O)CCC1(C)c1nnnn1-c1ccc2c(c1)OCCO2 (stereo not drawn)	.	/	/	/	/	/
CC(C)Cn1c(-c2ccncc2)n[nH]c1=S	.	.	.	87	.	.
Nc1ccc(O)cc1	/	/	.	.	/	/
CN1CCN(/N=C/c2nc(-c3ccccc3Cl)n3ccccc23)CC1	.	.	.	98	.	.
Cc1ccc(S(=O)(=O)N2C3CCCCC3O[C@H]2CC(=O)c2ccc(F)cc2)cc1 (stereo partly drawn)	.	/	/	/	/	/
Cc1cccc2nc(CSc3nc4[nH]ncc4c(=O)n3-c3ccccc3Cl)cc(=O)n12	.	.	.	.	.	.
